These results are taken from PubChem BioAssay AID687014 (The Scripps Research Institute Molecular Screening Center, 2013).

Out of some 370,000 compounds screened, about 6,800 (1.8%) were called active.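 The calls were made as follows: active = activation above a cutoff set at the mean of all screened compounds plus 3 SD (cut at about 10% in these data); inactive = the rest.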 What follows is part of a selection rich in actives, with near analogues and random picks from the rest.

For this experiment, the system named is Nuclear hormone receptor DAF-12 (Heterodera glycines), GAL4 fusion. Nature of the experiment: hgDAF-12 GAL4 fusion reporter activation – cell-based, luminescence, HEK293, UAS-luciferase, primary screen (AID 687014).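 Also: 0% = DMSO wells and 100% = sodium butyrate wells.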 Conditions: HEK293 GAL4-hgDAF12 UAS-luciferase reporter, agonist luminescence; at 6.8 µM; hits give high values; normalized to butyrate control. In general terms: Reporter assays use an easily measured gene product as a stand-in for the process of interest.
Take `Cc1ccc(-c2nc3ccccc3[nH]c2=O)cc1`: the activation is 10.9% (active).

Turning to `O=C(NCc1ccco1)c1ccc(NS(=O)(=O)c2cccc([N+](=O)[O-])c2)cc1`, the activation is 0.98% (inactive). For the molecule `O=Cc1cn(-c2ccccc2)nc1-c1ccccn1`, the activation was -0.68% (inactive). Next, `Fc1ccc2nc(Nc3nc4c(s3)CCCC4)sc2c1`: 12.8% (active); `O=C(O)c1c(NC(=O)N2CCCC2)sc2c1CCCC2`: 0.58% (inactive); `CCOC(=O)[C@]12CCCC=C1N(Cc1ccc(OC)cc1)C(=O)[C@@H]2CC(=O)NCc1cccs1`: -4.41% (inactive).

For the molecule `O=C(CSc1nnnn1C1CCCC1)N1CCCCC1`, the activation is 11.8% (active).

With `Oc1ccc(-c2cccc(-c3ccc(O)cc3)c2)cc1`, the activation is 7.62% (inactive). Take `CN1CCc2ccccc2C1Cc1ccccc1NC(=O)c1sc2ccccc2c1Cl` (stereo unspecified): the activation was 5.85% (inactive).

Turning to `CN(C(N)=NC(=O)/C=C/c1ccccc1)C(C#Cc1ccccc1)Cc1ccccc1` (stereo unspecified), the activation is 2.81% (inactive). On to `CCOc1ccc(NC(=O)N(CCC(C)C)C(C)c2ccco2)cc1` (stereo unspecified), for which the activation was -1.26% (inactive).

With `C[C@H](O)[C@@H]1C(=O)N2CCc3c([nH]c4c(-c5ccc6c(c5)OCO6)cccc34)[C@@H]2C[C@@H]1N(C)C(=O)c1ccco1`, the activation was 2.82% (inactive). Next, `CN(C)c1ccc(/C=C2\NC(=S)N(Cc3ccccc3)C2=O)cc1`: 2.67% (inactive); `CCOC(=O)c1c(NC(C)=O)sc2c(O)c(Br)ccc12`: 1.29% (inactive); `CCCCCN1CCCCC(NC(=O)C(C)CCC)C1=O` (stereo unspecified): 2.68% (inactive). Take `N#Cc1cccc(C(=O)NCC2CCN(C(=O)C(=O)c3cc4ccccc4o3)CC2)c1`: the activation is -0.57% (inactive).

With `CCOC(=O)C1=C(C)NC2=C(C(=O)CC(C)(C)C2)C1c1ccc2c(c1)OCO2` (stereo unspecified), the activation is -2.39% (inactive). In the case of `C=CCNc1cnn(-c2ccc(C)cc2)c(=O)c1Cl`, the activation is 12.7% (active). Regarding `COC(=O)C(NC(C)=O)(Nc1nc2c(s1)CCCC2)C(F)(F)F` (stereo unspecified), the activation was -0.75% (inactive).

Take `CC(=O)NC(c1ccccc1)c1nc(-c2cccc(C(C)C)c2)cs1` (stereo unspecified): the activation was 1.94% (inactive).

`C/C=C/c1ccc(OCCOc2ccc(C=O)cc2OC)c(OC)c1`: the activation is 1.06% (inactive).

As to `CCOC(=O)[C@]12CCCCC/C=C\1N(Cc1ccc(OC)cc1)C(=O)[C@H]2CC(=O)NCCCN1CCCC1=O`, the activation was 3.26% (inactive). The same measure for `COC(=O)[C@H](C(C)C)N(CCc1cn(Cc2ccccc2)nn1)S(=O)(=O)c1ccc(F)cc1Br`: -2.66% (inactive).

As for `COC(CNC(=O)[C@H](Cc1ccccc1)NC1(C(=O)NC2CCCCC2)CCCCC1)OC`, the activation was 1.76% (inactive). For the molecule `CC(=NNC(=S)N1CCCCCC1)c1ccccn1`, the activation is 2.43% (inactive). The same measure for `Fc1cc(F)c2nc(N3CCOCC3)sc2c1`: 11.6% (active); for `CCN(CC(=O)NCCc1ccccc1)S(=O)(=O)c1ccc(C)cc1`: -0.97% (inactive); for `COC(=O)C1CN(Cc2ccc(F)cc2)CCS(=O)(=O)N1Cc1ccc(Cl)cc1` (stereo unspecified): -1.05% (inactive).

Turning to `Cc1ccc(-c2noc(-c3ccccc3C(=O)NCC3CCCO3)n2)cc1` (stereo unspecified), the activation was 3.26% (inactive). Next, `COC(=O)[C@]12C[C@H](CC(=O)NCc3ccc(OC)c(OC)c3)C(=O)N(Cc3ccccc3)C1=C[C@H](C(C)C)O[C@@H]2C1CC1`: -0.64% (inactive); `Cc1ccc(SCCSc2ncccn2)cc1`: 17.8% (active); `CN(C)[C@H]1CCN(c2cccc3c2S(=O)(=O)N2CC[C@H](C2)O3)C1`: -1.45% (inactive). Next, `c1csc(-c2nnc(COc3ncnc4sccc34)o2)c1`: 1.72% (inactive); `COc1ccc(N=C(C)c2sc3ccccc3c2O)cc1`: 13.8% (active); `O=C(NCCCN1CCOCC1)c1cnn2c(-c3ccccc3)cc(-c3ccccc3)nc12`: -2.14% (inactive).

In the case of `CC(C)C(=O)Nc1c(C(=O)c2ccc(F)cc2)oc2ccccc12`, the activation was -0.79% (inactive). The same measure for `Cc1ccsc1C(=O)N/N=C/c1ccc([N+](=O)[O-])cc1`: 13.9% (active); for `CC(C)N(Cc1nnc(-c2ccc(Cl)cc2)o1)C(=O)C1=COCCO1`: 0.6% (inactive).

Take `O=C(NCc1ccccc1Cl)c1ccc2c(=O)n(CC3CCCO3)c(=S)[nH]c2c1` (stereo unspecified): the activation is 1.69% (inactive).

As for `O=C(N[C@H](Cc1ccccc1)C(=O)N1CCCN(Cc2cccs2)CC1)[C@H]1O[C@@H](n2ccc(=O)[nH]c2=O)[C@H](O)[C@@H]1O`, the activation is -0.37% (inactive). Next, `O=C(NCCCN1CCOCC1)c1ccccc1NS(=O)(=O)c1ccc(F)cc1`: -1.36% (inactive); `Cc1nc2ccccc2n1C(=O)N1CCOCC1`: 1.42% (inactive); `CC(CCN1CCC(C(O)(c2ccccc2)c2ccccc2)CC1)Oc1ccc(Cl)cc1` (stereo unspecified): -0.38% (inactive). Take `CSc1nc2nc3c(c(=O)n2[nH]1)CCC3`: the activation was -0.35% (inactive).

Turning to `CC(=O)Nc1cccc(C(=O)OCC(=O)c2ccc3c(c2)OCO3)c1`, the activation is 17.4% (active).

As for `C#CCN(C[C@@H]1[C@@H](OC(=O)NC2CC2)[C@@H](OC(=O)NC2CC2)Cn2c(=O)ccc(=O)n21)S(=O)(=O)c1ccc(C)cc1`, the activation is -1.94% (inactive). As to `COc1ccc(CN2CCCC(C(=O)c3ccc(Cl)cc3)C2)cc1Cn1cncn1` (stereo unspecified), the activation was -0.88% (inactive).

For `Cc1cc(C)c2nc(NC(=O)C3CCCO3)sc2c1` (stereo unspecified), the activation was 11.9% (active). Next, `Cc1cc(OC(=O)NCCc2ccc(F)cc2)ccc1F`: 0.78% (inactive). In the case of `COc1ccc(CN(C)Cc2nc3cc(OC)c(OC)cc3c(=O)[nH]2)c(OC)c1`, the activation is -1.81% (inactive). The same measure for `Nc1c(C(=O)Nc2ccc3c(c2)OCCO3)nnn1Cc1ccccc1`: 11.1% (active); for `CCOc1ccc(-n2c(SCC(=O)Nc3cc(C)c(NC(=O)c4ccccc4)cc3OC)nnc2-c2cccs2)cc1`: 7.81% (inactive); for `CCc1ccc(Oc2coc3cc(O)ccc3c2=O)cc1`: 2.19% (inactive).

For `Cc1cccc(Cn2cnc3c(N)c(C)c(C)cc32)c1`, the activation is -4.28% (inactive). Consider `CCOC(=O)c1sc(/N=C/Nc2nc(C)c(C(=O)OCC)s2)nc1C`, for which the activation is 0.82% (inactive). The same measure for `Clc1ccccc1-c1cc(COc2ccc3ccccc3c2)no1`: 0% (inactive); for `C=CC1=CCN(S(=O)(=O)C(C)(C)C)[C@@H]1CCO`: 1.1% (inactive). Next, `C/C(=N\NC(=O)OC(C)(C)C)c1ccc[nH]1`: 13.9% (active); `O=[N+]([O-])c1cc(S(=O)(=O)N2CCCC2)ccc1NN=C1CCCC1`: 15.3% (active).

Take `O=C(NCc1ccc(Cl)cc1)C1CCCN(c2nc3ccccc3o2)C1` (stereo unspecified): the activation is -0.62% (inactive). The same measure for `O=C(NCCCn1ccnc1)c1cc(-c2ccccc2)on1`: 46% (active). Next, `COc1ccc2nc(N3CCN(C(=O)c4ccc([N+](=O)[O-])o4)CC3)sc2c1`: -2.68% (inactive). In the case of `CC1CCCN(c2ccc(C(=O)NCCc3ccccc3)cn2)C1` (stereo unspecified), the activation was 18.4% (active). Next, `COc1ccc(OC)c(NC(=O)C2CCCN2S(=O)(=O)c2ccc3c(c2)CC(C)N3C(C)=O)c1` (stereo unspecified): -2.45% (inactive); `CCOC(=O)C1=CN(Cc2ccc(Br)cc2)S(=O)(=O)N(C)C1C` (stereo unspecified): 0.23% (inactive); `Cc1cc2c(nc1C)CCCN2C`: 0.83% (inactive). As for `COc1ccccc1NC(=O)C(C)OC(=O)c1ccc(-n2cnnn2)cc1` (stereo unspecified), the activation was -3.02% (inactive). Next, `CCn1c2ccc(F)cc2c2nnc(SCCN3CCOCC3)nc21`: 0.7% (inactive); `CCOc1ccc(-c2nnc(-c3ccco3)o2)cc1`: 13.6% (active). As for `CN1C(=O)C(Br)(Br)CC1c1cccnc1` (stereo unspecified), the activation was 2.1% (inactive). Consider `CC(C)c1cccc(-c2csc(C(O)c3ccccc3)n2)c1` (stereo unspecified), for which the activation was 5.67% (inactive).

Consider `O=C(CN(CC1CCCO1)C(=O)CNS(=O)(=O)c1ccc(F)cc1)NCc1ccco1` (stereo unspecified), for which the activation is -0.11% (inactive). In the case of `COc1ccc(NC(=O)CN(Cc2ccccc2)S(C)(=O)=O)cc1OC`, the activation is 0.79% (inactive). For the molecule `COc1ccccc1CCn1cnc(-c2ccccc2)c1C(C)C`, the activation is -2.29% (inactive). For the molecule `O=C(c1ccco1)N1CCN(C(=O)c2cc(-c3ccccc3F)no2)CC1`, the activation is 0.91% (inactive). The same measure for `Nc1nc(SCC(=O)Nc2ccc(Cl)c([N+](=O)[O-])c2)n[nH]1`: -3.01% (inactive). The same measure for `COc1ccc(N2CCN(C(=S)Nc3ccc(S(N)(=O)=O)cc3)CC2)cc1`: -4.74% (inactive). `Brc1ccc(COCCc2cn(Cc3ccccc3)c3ccccc23)cc1`: the activation is 0.93% (inactive). Next, `N#CC1=C(N)N(c2ccc(F)cc2)C(=O)C1`: -1.83% (inactive). As to `CC(C)(C)OC(=O)N[C@H](C(=O)OC(C)(C)C)c1ccc(Br)cc1`, the activation was 2.51% (inactive). The same measure for `Fc1ccc2nc(COCc3nc4ccc(F)cc4[nH]3)[nH]c2c1`: 0.86% (inactive); for `N/C(=N\OC(=O)Cc1ccc([N+](=O)[O-])cc1)c1ccccn1`: 5.64% (inactive); for `CCc1ccc(NC2Nc3cc(C)nn3S2)cc1` (stereo unspecified): 19.2% (active). Next, `COc1cccc(CNC(=O)[C@H]2CCCN2C(=O)[C@H]2CCCN2C(=O)c2cc(F)cc(F)c2)c1`: 0.08% (inactive); `CC1CCN(C(=O)CCNC(=O)c2ccccc2)CC1`: 2.11% (inactive). Next, `Cc1csc(NC(=O)CSc2nc(=O)n(CCCN(C)C)c3c2CCC3)n1`: -0.31% (inactive). As for `C[C@H](CO)N1C[C@H](C)[C@@H](CN(C)C(=O)Nc2ccccc2F)OCc2cn(nn2)CCCC1=O`, the activation is 4.8% (inactive). For `O=C(c1cc(-c2ccccc2O)on1)N1CCCC1`, the activation is 13.1% (active). Consider `O=C1CC[C@@H](COc2ccc3[nH]cc(-c4ccccc4)c3c2-c2ccccc2)N1`, for which the activation is -0.08% (inactive). Take `C/C(=N\NC(=O)CSc1nc2ccccc2c(=O)n1-c1ccccc1C)c1cccs1`: the activation was -2.57% (inactive). With `CCC[C@H]1C(=O)CC[C@@]23CCCN2C(=O)CCC[C@@H]13`, the activation was 1.6% (inactive).
